# Bioassay records from PubChem.
# rTrxR1 inhibitor = rat TrxR1 inhibition. actives 1% (n = 390,000). O89049. Potency, µM (highest dose often 114 µM), inactives show at the top dose activity change, negative = inhibition, hits mostly inhibitors. AID 588453. recombinant rTrxR1, NADPH fluorescence consumption, selenite substrate; also: % is scaled to controls: 0 for no effect and ±100 for the full control effect; nearly all actives have a fitted effect of over 65% in size
# Target sequence (O89049 whole entry, looked up): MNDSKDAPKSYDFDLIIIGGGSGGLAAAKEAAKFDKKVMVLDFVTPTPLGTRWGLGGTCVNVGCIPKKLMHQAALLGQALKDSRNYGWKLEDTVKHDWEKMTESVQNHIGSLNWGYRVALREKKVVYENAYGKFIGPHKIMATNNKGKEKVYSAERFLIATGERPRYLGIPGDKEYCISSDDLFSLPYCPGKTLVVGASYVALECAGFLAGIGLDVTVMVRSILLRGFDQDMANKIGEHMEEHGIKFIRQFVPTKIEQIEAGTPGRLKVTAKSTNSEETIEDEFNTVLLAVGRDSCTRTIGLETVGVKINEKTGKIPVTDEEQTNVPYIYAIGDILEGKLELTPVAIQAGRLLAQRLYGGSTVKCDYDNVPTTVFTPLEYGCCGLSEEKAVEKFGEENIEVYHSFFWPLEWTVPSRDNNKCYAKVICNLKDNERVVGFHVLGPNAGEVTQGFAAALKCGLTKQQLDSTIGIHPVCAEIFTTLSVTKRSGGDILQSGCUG
#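 Rat TrxR1 (90 nM in the dispensed reagent) was pre-reduced with 400 uM NADPH for 5 min at room temperature, then incubated with compound for 15 min. After 400 uM selenite was added, NADPH fluorescence (Ex 340/Em 450 nm) was followed for 8 min.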
# Vif-APOBEC3F blk = Vif-A3F binding inhibition; HeLa A3F-eYFP + Vif (tagged APOBEC3F with the HIV-1 protein that degrades it), YFP fluorescence increase; Potency, µM (series often up to 46.1 µM), for inactives: at the highest dose activity, negative = active; actives 0.2% (n = 390,000); also: % of control where 0% means no effect; nearly all actives have a fitted effect of over 65% in size
#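 Fluorescence increase (Ex 488/Em 500-530) after overnight compound treatment at 37 deg C flags inhibition of Vif-driven A3F-eYFP loss in stable HeLa A3F-eYFP/Vif cells seeded overnight beforehand.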
# TrxR1 substrate = rat thioredoxin reductase 1 substrate activity | Potency, µM (doses to about 114 µM), without a hit: at the top dose activity change, negative = substrate turnover | AID 588456 | purified TrxR1 substrate turnover, NADPH consumption readout | O89049 | actives 0.01% (n = 390,000); also: % is scaled to controls: 0 for no effect and ±100 for the full control effect; nearly all actives have a fitted effect of over 50% in size
#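 Rat TrxR1, dispensed at 90 nM, was prereduced with 400 uM NADPH (final) for 5 min at ~22 deg C, then incubated with compound 15 min before 400 uM selenite. A first-read NADPH fluorescence drop versus no-compound background flagged substrates.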
# VDR inh = vitamin D3 receptor (human) inhibition; P11473; Potency, µM, without a hit: max response, negative = inhibition, hits mostly inhibitors; VDR-SRC2-3 peptide fluorescence polarization, 2 h; AID 504847; actives 0.93% (n = 400,000); also: % is scaled to controls: 0 for no effect and ±100 for the full control effect
#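 Fluorescence polarization assay measuring small-molecule disruption of VDR binding to the coregulator peptide SRC2-3. Compounds were pin-transferred (23 nl) into the reagent mix and incubated 2 h at room temperature before reading.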
# Vif-A3G inh = Vif-A3G binding inhibition. Q9HC16. HeLa A3G-eYFP + Vif (tagged APOBEC3G with the HIV-1 protein that degrades it), YFP fluorescence, overnight. Potency, µM (highest dose often 46.1 µM), without a hit: at the top dose activity, negative = active, hits mostly inhibitors. actives 0.076% (n = 410,000); also: % is scaled to controls: 0 for no effect and ±100 for the full control effect; nearly all actives have a fitted effect of over 60% in size
#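 HeLa cells stably expressing Vif and C-terminally eYFP-tagged A3G, seeded overnight at 37 deg C, then exposed to compound by pintool overnight at 37 deg C. Rise in yellow fluorescence (Ex 488/Em 500-530, Acumen) marks blocked Vif-driven A3G degradation.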
# * hit, by the source's call; ? = inconclusive; . = no result shown; ! = a repeat was not active; [ ] = dose if it differs, or a comment. A selection: hits, their analogues and other compounds. The true share with any hit is near 1.8%. Calls follow the shape of the dose curve; as a rule, active = well fitted curve in the direction sought with a large enough effect; inconclusive = small, poorly fitted or top-dose-only effect, or another doubt; inactive = no such curve, though single readings can be large; an effect the other way counts as inactive or inconclusive. Potency is read from the fitted curve at half-maximal effect.
SMILES,rTrxR1 inhibitor,Vif-APOBEC3F blk,TrxR1 substrate,VDR inh,Vif-A3G inh
CCOc1ccc(C(=O)N2CCC(c3ccncc3)CC2)cc1,10.2%[57.1 µM],4.9%,2.9%[57.1 µM],13.4%,1.0%
Cc1nnc(SCC(=O)c2ccc(Cl)cc2)n(N)c1=O,12.6%[57.1 µM],-0.1%,-6.6%[57.1 µM],20µM*,7.9%
COc1ccc(CNC(=O)c2nn(C)c3c2CS(=O)(=O)c2ccccc2-3)cc1,-23.3%,12.2%,-3.5%,79.4µM*!,1.5%
Nc1ncnc2c1ncn2[C@@H]1O[C@H](COP(=O)(O)OP(=O)(O)OP(=O)(O)OP(=O)(O)OC[C@@H]2O[C@H](n3cnc4c(N)ncnc43)[C@@H](O)[C@@H]2O)[C@H](O)[C@H]1O,0.3%,.,.,.,.
COc1ccc(-c2csc3ncnc(N4CCN(C(=O)c5ccco5)CC4)c23)cc1,56.2µM*,4.0%,8.5%,-10.8%,?
COc1cc(/C=C2/C(=O)NN(c3cccc(Cl)c3)C2=O)cc(OC)c1O,?,-8.9%,-10.0%,79.4µM*,-0.8%
CC(=O)NC(Nc1c(C)n(C)n(-c2ccccc2)c1=O)C(Cl)(Cl)Cl (centres undefined),56.2µM*,-1.4%,0.7%,1.6%,2.5%
CN(C)c1ccc(/C=C/C(=O)c2ccc(O)cc2)cc1,-26.6%,7.94µM*,-16.0%,1.7%,?
CS(=O)(=O)n1nc(OC(=O)c2cccc3ccccc23)cc1N,56.2µM*,5.8%,-5.5%,-6.4%,?
O=C(Nc1ccc(S(=O)(=O)N2CCOCC2)cc1)c1ccc2c(c1)OCO2,-9.0%,4.2%,-5.9%,12.9%,1.1%
Cc1cccc(-c2nc(CS(=O)CC(=O)NC3CCCC(C)C3C)c(C)o2)c1 (centres undefined),15.8µM*,8.6%,-5.0%[57.1 µM],1.3%,-3.4%
Cn1c(=O)c2c(-c3ccccc3Cl)n(-c3cc(Cl)ccc3O)cc2n(C)c1=O,-16.6%,8.6%,20.5%,7.9%,-4.3%
CCc1ccc(S(=O)(=O)/N=C2\C=C(NS(=O)(=O)c3ccccc3)C(=O)c3ccccc32)cc1,?,-1.1%,-13.7%,?,-28.1%
Cc1c(CC(=O)N2CCN(C(=O)C3COc4ccccc4O3)CC2)c(=O)oc2cc(O)c(Cl)cc12 (centres undefined),31.6µM*,1.6%,939.2%,3.3%,-2.2%
NC(=O)CCC1NC(=O)C(Cc2ccccc2)NC(=O)C(Cc2ccc(O)cc2)NC(=O)CCSSCC(C(=O)N2CCCC2C(=O)NC(CCCN=C(N)N)C(=O)NCC(N)=O)NC(=O)C(CC(N)=O)NC1=O (centres undefined),.,.,.,-16.4%,.
CCCOC(=O)c1cc(-c2ccc(/C=C3/C(=O)N(C)C(=O)C(C#N)=C3C)o2)ccc1Cl,17.8µM*,7.1%,2.2%,50.1µM*,-1.4%
COc1cc2c(cc1OC)C(c1cc(-c3cc(Cl)ccc3Cl)oc1C)=NCC2,-7.4%,.,7.5%,.,-1.1%
O=C(/C=C/c1ccccc1)c1ccc(O)cc1,.,.,.,44.7µM*,.
C=C1C=C(C)n2ncc(C(=O)Nc3cccc(C(=O)Nc4cccc(C(F)(F)F)c4)c3)c2N1,-5.4%,.,-6.2%,.,0.5%
CC(/C=C/c1ccc(N(C)C)cc1)=N\N=C(/N)SC1CC(=O)N(c2ccc(C(=O)O)cc2)C1=O (centres undefined),-16.3%,25.1µM*,-15.7%,-21.4%,-15.3%
Cc1cc(O)c(C(c2ccccc2)N2CCCCC2)c(=O)n1Cc1ccco1 (centres undefined),-27.2%[57.1 µM],5.7%,4.9%[57.1 µM],9.9%,0.2%
COc1cc(C)c(CC/C(C)=C/C=C/C(C)=O)c(C)c1C,.,.,.,79.4µM*,.
O=C(C=Cc1ccccc1)c1ccc([N+](=O)[O-])cc1,-13.1%,1.0%,-8.0%,10µM*,-3.5%
CCN(CC)CCOC(=O)c1ccc(NC(=O)c2cc3cccc(OC)c3oc2=O)cc1,14.3%[57.1 µM],-1.5%,-1.6%[57.1 µM],8.0%,0.4%
O=C(CSc1ccc(-c2ccco2)nn1)NCc1ccccc1,?,3.3%,0.6%,-11.6%,-3.0%
SMILES,rTrxR1 inhibitor,Vif-APOBEC3F blk,TrxR1 substrate,VDR inh,Vif-A3G inh
CN(C)c1ccc(/C=C(/C(=O)c2ccc(Cl)cc2Cl)n2cncn2)cc1,-22.5%,?,-19.9%,1.0%,12.6µM*
Cc1ccc2nc(Cl)c(C3CC(c4ccco4)=NN3S(C)(=O)=O)cc2c1 (centres undefined),?,-1.4%,6.2%,-8.8%,-2.3%
CN(C)c1ccc(/C=C/c2sc3ccccc3[n+]2CCCCI)cc1,?,.,-9.8%,.,-10.7%
CN(C)c1ccc(-c2ccc(CCO)cc2)cc1,1.4%,.,9.5%,.,-4.9%
CC(=O)O[C@@H]1C[C@H]2C(C)(C)C(=O)C=C[C@]2(C)[C@H]2CC[C@@]3(C)[C@H](c4ccoc4)OC(=O)[C@H]4O[C@]43[C@@]21C,14.0%[57.1 µM],4.4%,6.7%[57.1 µM],-26.5%,-12.7%
O=C(CSc1nnc(SCc2ccccc2)s1)N/N=C/C=C\c1ccco1,44.7µM*,-2.0%,-1.5%,?,1.9%
O=C(O)c1cc(Cl)c2c(c1)[C@@H]1C=CC[C@@H]1[C@H](c1ccc(S(=O)(=O)N3CCOCC3)cc1)N2,2.24µM*,1.0%,-7.4%,?,0.8%
Cc1ccc(/C=C/C(=O)Nc2nccs2)o1,44.7µM*,?,-3.2%,-17.6%,1.9%
O=C(O)CCc1ccc(-c2ccc(Br)cc2)o1,22.4µM*,0.9%,4.2%,?,-0.3%
CCOc1cc(/C=C2/SC(=S)N(CC3CCCO3)C2=O)ccc1O (centres undefined),12.4%,22.4µM*,-6.3%,-10.2%,-15.1%
Cn1c(SCC(=O)NCC2CCCO2)nc2scc(-c3ccccc3)c2c1=O (centres undefined),16.4%,-2.4%,9.2%,-14.9%,0.4%
Cc1ccc([N+](=O)[O-])cc1Nc1nc(N2CCCC2)nc(N2CCCC2)n1,15.9%[57.1 µM],?,5.5%[57.1 µM],79.4µM*,2.3%
CN(C)c1ccc(C(=C2C=CC(=[N+](C)C)C=C2)c2ccc(N(C)C)cc2)cc1,-13.9%,.,2.8%[0.0914 µM],39.8µM*,7.5%
CCCC(=O)O[C@]1(C(=O)CCl)[C@H](C)C[C@@H]2[C@H]3CCC4=CC(=O)C=C[C@]4(C)[C@@]3(F)C(=O)C[C@@]21C,.,.,.,-10.3%,.
CC(C)(C)c1ccc(OCCOCCn2c(-c3ccc(Cl)cc3)nc3ccccc3c2=O)cc1,7.4%,0.1%,-2.1%,-4.6%,4.2%
O=C(COc1ccc(F)cc1)c1c(O)cc(O)cc1O,7.08µM*,-11.4%,-10.0%,-12.7%,-3.3%
COC(=O)c1ccc(/C=N/NC(=O)CC(=O)NC(C)C)cc1,1.9%,-2.8%,1.4%,-11.2%,-1.2%
COc1cccc(/C=C2\C(=O)C(=O)c3ccccc32)c1,?,?,0.2%,89.1µM*,?
O=C(CN1C(=O)CSc2ncccc21)NCCN1CCOCC1,-0.6%,-23.2%,-1.0%,6.8%,-0.7%
Cc1ccc(-c2csc(NC(=O)C3CC(=O)N(c4ccc5c(c4)OCCO5)C3)n2)o1 (centres undefined),?,.,-2.5%,?,-3.6%
COc1cc(/C=C2/C(=O)NN(c3cccc(C)c3)C2=O)cc([N+](=O)[O-])c1O,?,0.2%,-22.8%,-26.6%,2.8%
O=S(=O)(/C=C/C=C/S(=O)(=O)c1ccccc1)c1ccccc1,2µM*,-1.3%,12.4%[57.1 µM],?,?
O=C1S/C(=C/c2ccc(N3CCOCC3)o2)C(=O)N1Cc1ccc(F)cc1,8.91µM*,?,-4.3%,?,?
Oc1cccc2c(CC(O)c3c[nH]c4ccccc34)ccnc12 (centres undefined),-18.2%,.,-7.8%,.,-0.7%
Cc1[nH]nc2c1C(Cc1ccccc1)C(C#N)=C(N)O2 (centres undefined),25.1µM*,-6.3%,16.3%,-9.0%,-5.7%
